Assay results taken from PubChem BioAssay (Tox21).
“And” between values parts separate entries of the source, which are not always exact repeats. Identical values can stand only once. Inconclusive results are not listed. Where a call stands in place of a potency, no number is given. The source made the active and inactive calls. Calls come from the whole dose curve; as a rule, active = well fitted cell-killing curve with a large enough effect in the repeat runs; inconclusive = weak or mixed curves, or effect the other way; inactive = no such curve, though single readings can be large or run the other way.

test: qHTS assay to identify small molecule antagonists of the peroxisome proliferator-activated receptor gamma (PPARg) signaling pathway - cell viability counter screen (AID 743194); conditions: PPARg-bla HEK293H viability, CellTiter-Glo luminescence, 17 h, co-treated with 50 nM rosiglitazone; series mostly up to 62.6 µM; note: nearly all actives have a fitted effect of over 55% in size
Description: U.S. Tox21 Program National Center for Advancing Translational Sciences [NCATS] NIH Chemical Genomics Center [NCGC] U.S. Environmental Protection Agency [EPA] National Institutes of Environmental Health Sciences [NIEHS] National Toxicology Program [NTP] U.S. Food and Drug Administration [FDA] Tox21 Assay Overview: The peroxisome proliferator-activated receptors (PPARs) are lipid-activated transcription factors of the nuclear receptor superfamily with three distinct subtypes namely PPAR alpha, PPAR delta (also called PPAR beta) and PPAR gamma (PPARg). All these subtypes heterodimerize with Retinoid X receptor (RXR) and these heterodimers regulate transcription of various genes. PPAR-gamma receptor (glitazone receptor) is involved in the regulation of glucose and lipid metabolism. To identify the compounds that activate PPAR-gamma signaling, GeneBLAzer PPAR gamma UAS-bla HEK293H cell line (Invitrogen, Carlsbad, CA, USA) containing a beta-lactamase reporter gene under the control of an Upstream Activator Sequence (UAS) was used to screen the Tox21 compound library. The cytotoxicity of the Tox21 compound library against the PPARg-bla cell line was tested in parallel by measuring the cell viability using CellTiter-Glo assay in the same wells.
Tox21 Assay Protocol Summary: PPARg-bla cells were dispensed at 3000 cells/5uL/well in 1536-well black wall/clear bottom plates using a Multidrop Combi (Thermo Fisher Scientific, Waltham, MA) dispenser. After the assay plates were incubated at 37 C and 5% CO2 for 5 h, 23 nL of compounds dissolved in DMSO, positive controls or DMSO only was transferred to the assay plate by a Pintool station (Kalypsys, San Diego, CA), followed by addition of 1ul Rosiglitazone (50 nM, final concentration in the wells). The assay plates were incubated at 37 C for 17 h, and then 1 uL of LiveBLAzerTM B/G FRET substrate was added using a Bioraptr Flying Reagent Dispenser (FRD) workstation (Beckman Coulter, Indianapolis, IN, USA). The assay plates were incubated at room temperature for 1 h and fluorescence intensity was measured by an Envision plate reader (PerkinElmer, Shelton, CT). For cell viability readout that measures cytotoxicity, 4 ul/well of CellTiter-Glo reagent was added into the assay plates using a Flying Reagent Dispenser. After 30 min incubation at room temperature, the luminescence intensity in the plates was measured using a ViewLux plate reader (PerkinElmer).
Potency is the fitted concentration of half-maximal effect.

| Structure (SMILES) | Potency |
| --- | --- |
| CCCCCCCCCCCCCCCC[N+](C)(C)CC | 17.4 µM (active) and 26.6 µM (active) |
| CN(C)C(=O)COC(=O)Cc1ccc(OC(=O)c2ccc(N=C(N)N)cc2)cc1 | inactive |
| O=[N+]([O-])c1cccc(C(F)(F)F)c1 | inactive |
| CN(C)Cc1cc(C(C)(C)C)c(O)c(C(C)(C)C)c1 | inactive |
| CCCc1ccc(OCC(=O)N2CCN(C(=O)COc3ccc(CCC)cc3OC)CC2)c(OC)c1 | inactive |
| Clc1ccnc(Cl)n1 | inactive |
| C=C(C)C(=O)OCCCCCCCCCC | inactive |
| C=CC(C)(CCC=C(C)C)OC=O (stereo not given) | inactive |
| CC(N=C(NC#N)Nc1ccncc1)C(C)(C)C (stereo not given) | inactive |
| COc1cc(S(=O)(=O)O)c(C)cc1N=Nc1c(O)ccc2cc(S(=O)(=O)O)ccc12 | inactive |
| O=C1c2ccccc2C(=O)N1SC1CCCCC1 | 54.9 µM (active) |
| C#C[C@]1(OC(C)=O)CC[C@H]2[C@@H]3CCC4=C[C@@H](OC(C)=O)CC[C@@H]4[C@H]3CC[C@@]21C | inactive |
| COC1=C(OC)C(=O)C(CCCCCCCCCCO)=C(C)C1=O | inactive |
| O=[N+]([O-])c1ccc(F)c(Cl)c1 | inactive |
| Cc1cc(-c2ccc(N=Nc3cc(S(=O)(=O)O)c4ccccc4c3N)c(C)c2)ccc1N=Nc1cc(S(=O)(=O)O)c2ccccc2c1N | inactive |
| CCCCCCCCCCCCCC[N+](C)(C)C | 18.8 µM (active) and 24.5 µM (active) and 29.8 µM (active) |
| Oc1cc(Cl)cc(Cl)c1Cl | inactive |
| COc1cc(C)ccc1O | inactive |
| O=[N+]([O-])c1ccc(O)cc1C(F)(F)F | 38.9 µM (active) |
| CC(C)(C)c1ccc(C(O)CCCN2CCC(C(O)(c3ccccc3)c3ccccc3)CC2)cc1 (stereo not given) | 13.3 µM (active) |

| Structure (SMILES) | Potency |
| --- | --- |
| Oc1ccccc1O | inactive |
| COc1cc(/C=C/c2ccccc2)oc(=O)c1 | inactive |
| CCCCCc1ccc(Cl)cc1 | inactive |
| CC1=CCC(=C(C)C)CC1 | inactive |
| Nc1nc(N)nc(-c2cc(Cl)ccc2Cl)n1 | inactive |
| CCCCOC(=O)CC | inactive |
| CC(C)OC(=O)C(O)(CC(=O)O)CC(=O)O | inactive |
| O=C(O)c1cc(=O)c2ccccc2o1 | inactive |
| OC[C@@H](O)[C@@H](O)CO | inactive |
| CCC(C)(CCC(C)C)C(=O)[O][Sn]([CH3])([CH3])[O]C(=O)C(C)(CC)CCC(C)C (stereo not given) | inactive |
| Cc1cc(C)c(/C=C2\C(=O)Nc3ccccc32)[nH]1 | inactive |
| C[Si](Cl)(c1ccccc1)c1ccccc1 | inactive |
| CCCCNS(=O)(=O)c1ccc(C)cc1 | inactive |
| C#CC1(O)CC[C@H]2[C@@H]3CCC4=CCCC[C@@H]4[C@H]3CC[C@@]21C (stereo not given in full) | 18.8 µM (active) |
| CCCCC(CC)COC(=O)CCCCC(=O)OCc1ccccc1 (stereo not given) | inactive |
| O=S(=O)(O)c1ccc(Nc2nc(Nc3ccc(/C=C/c4ccc(Nc5nc(Nc6ccc(S(=O)(=O)O)cc6)nc(N(CCO)CCO)n5)cc4S(=O)(=O)O)c(S(=O)(=O)O)c3)nc(N(CCO)CCO)n2)cc1 | inactive |
| Fc1ccc(C(c2ccc(F)cc2)N2CCNCC2)cc1 | 26.6 µM (active) |
| C=Cc1ccccc1C=C | inactive |
| Cc1cccc2cccnc12 | inactive |
| c1cnccn1 | inactive |
